Source: PubChem BioAssay (NCATS)
Results filed as inconclusive are left out. Calls of active or inactive are those of the source. Unless noted, calls come from the whole dose curve; as a rule, active = well fitted curve in the direction sought with a large enough effect; inconclusive = small, poorly fitted or top-dose-only effect, or another doubt; inactive = no such curve, though single readings can be large; an effect the other way counts as inactive or inconclusive.

How the values were obtained:
[1] = Cellular Toxicity (caspase-3) SHSY5Y (AID 657)
Outline: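 Cells plated and incubated 5 h at 37 °C, dosed over a concentration range, incubated 16 h, then given Caspase-Glo 3/7 reagent for 1 h at room temperature before luminescence reading. Staurosporine (10 uM) defined full stimulation.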

[2] = Cellular Toxicity (caspase-3) BJ (AID 658);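 note: 0% = DMSO basal and 100% = 10 µM staurosporine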
Outline: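 Luminescent aminoluciferin-substrate cleavage reports caspase 3/7 activity in normal human BJ fibroblasts after 16 hr compound exposure at 37 °C. Normalized to DMSO (basal) and 10 uM staurosporine (100%); AC50 from Hill fit of concentration-response.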

[3] = Cellular Toxicity (caspase-3) N2a (AID 665);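 note: compound exposure lasted 16 h at 37 °C before readout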
Outline: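 Mouse N2a neuroblastoma cells (1500/well) were treated with compounds for 16 h at 37 °C, then caspase-3/7 activity was read by Caspase-Glo luminescence after 1 h at room temperature. Data were normalized to DMSO and 10 uM staurosporine; AC50 from Hill fits.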

[4] = Cellular Toxicity (caspase-3) Renal Proximal Tubule (AID 667);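 note: cells exposed to compound for 16 hours at 37 °C before detection; 0% = DMSO basal and 100% = 10 µM staurosporine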
Outline: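 In qHTS format, rat primary proximal tubule cells seeded at 1000 per well are exposed to compounds for 16 hours at 37 °C. An increase in Caspase-Glo 3/7 luminescence indicates caspase activation.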

[5] = MultiTox-Fluor Cytotoxicity Assay - LYMP1-001 - Dead Cells (AID 946)
Outline: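 Cytotoxicity as increased dead-cell protease fluorescence (bis-AAF-R110, 485/520 nm), read 60 min after MultiTox-Fluor reagent. Human lymphoblastoid line exposed 16 h; Hill-fitted AC50, with DMSO as 0% and 15 uM tetraoctylammonium bromide as 100%.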

[6] = Cell Viability - LYMP1-002 - Assay at 16 hr (AID 948);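 note: 0% = DMSO alone and full effect = 92 µM tetraoctylammonium bromide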
Outline: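 Acute cytotoxicity is scored as a concentration-dependent fall in intracellular ATP in a human lymphoblastoid line (LYMP1-002) after 16 hr compound exposure at 37 C, measured by luciferase luminescence.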

[7] = MultiTox-Fluor Cytotoxicity Assay - LYMP1-003 - Dead Cells (AID 961); note: nearly all actives have a fitted effect of over 70% in size
Outline: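 Dead-cell protease release, detected as bis-AAF-R110 fluorescence at 485/520 nm, was measured in LYMP1-003 cells after 16 h compound treatment at 37 C. AC50 values came from Hill-modeled qHTS curves normalized to DMSO (0%) and 15 uM tetraoctylammonium bromide (100%).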

[8] = Cell Viability - LYMP1-003 - Assay at 24 hr (AID 963);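 note: plate controls were DMSO only for no effect and tetraoctylammonium bromide positive control for full effect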
Outline: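 Human lymphoblastoid LYMP1-003 cells (2500/well) were rested 5 hr at 37 C, then exposed to compounds in complete medium for 24 hr at 37 C. Cellular ATP was quantified by CellTiter-Glo luminescence, and AC50 values came from Hill fits of concentration-response data.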

[9] = Cell Viability - LYMP2-003 (AID 965);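 note: cells exposed to compounds for 24 h before reading; 0% = DMSO only and full effect = 92 µM tetraoctylammonium bromide; nearly all actives have a fitted effect of over 50% in size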
Outline: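 Acute cytotoxicity is scored as a concentration-dependent drop in intracellular ATP, measured by luciferase luminescence in human lymphoblastoid cells treated for 24 hours at 37 C. AC50 values derive from Hill-equation modelling.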

[10] = Cell Viability - LYMP2-013 (AID 970);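 note: series mostly up to about 92 µM; 0% = DMSO only and full inhibition = tetraoctylammonium bromide control; nearly all actives have a fitted effect of over 55% in size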
Outline: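 Human lymphoblastoid cells, 2500/well, were preincubated 5 hr at 37 C, then treated with compounds for 24 hr at 37 C in complete medium. Intracellular ATP was read by CellTiter-Glo luminescence; AC50 from Hill-equation fits of concentration-response data.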

[11] = Cell Viability - LYMP2-019 (AID 973);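 note: 0% = DMSO alone and full effect = 92 µM tetraoctylammonium bromide; nearly all actives have a fitted effect of over 55% in size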
Outline: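 Human lymphoblastoid cells were seeded at 2500 cells/well, preincubated 5 hr at 37 C, then exposed to compounds for 24 hr at 37 C in complete medium. Intracellular ATP was measured by CellTiter-Glo luminescence; AC50 from Hill fits.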

[12] = Cell Viability - LYMP2-008 (AID 980); note: % is set by controls: 0 for no effect and ±100 for the full control effect; nearly all actives have a fitted effect of over 60% in size
Outline: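 Human lymphoblastoid cells (2500/well) were plated, held 5 hr at 37 C, then exposed to compounds for 24 hr at 37 C in complete medium. Intracellular ATP was read by CellTiter-Glo luminescence; AC50 from Hill-fitted concentration-response.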

[13] = Cell Viability - LYMP2-012 (AID 982);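 note: cellular ATP by luciferase luminescence where a drop means cytotoxicity; cells exposed to compound for one day before reading; 0% = DMSO only and full loss = 92 µM tetraoctylammonium bromide; nearly all actives have a fitted effect of over 55% in size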
[14] = Cell Viability - LYMP2-016 (AID 984); note: % is set by controls: 0 for no effect and ±100 for the full control effect; nearly all actives have a fitted effect of over 55% in size
Outline: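 Acute toxicity in a Coriell human lymphoblastoid line is scored as loss of intracellular ATP over 24 h of treatment in complete medium. CellTiter-Glo signal is fitted across concentrations with the Hill equation to give AC50.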

[15] = Cell Viability - LYMP1-002 - Assay at 24 hr (AID 993); note: % is set by controls: 0 for no effect and ±100 for the full control effect
Outline: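 Human lymphoblastoid LYMP1-002 cells, 2500/well in complete medium, were treated with compounds for 24 h at 37 C; intracellular ATP was read by CellTiter-Glo luminescence. AC50 values came from Hill-equation fits of qHTS concentration-response data.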

[16] = Cell Viability - LYMP1-002 - Assay at 40 hr (AID 994);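 note: 0% = DMSO only and full inhibition = 92 µM tetraoctylammonium bromide; nearly all actives have a fitted effect of over 60% in size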
Outline: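 Human lymphoblastoid cells, 2500/well in complete medium, were preincubated 5 hr at 37 C, then exposed to compounds for 40 hr at 37 C. Intracellular ATP was read by CellTiter-Glo luminescence after 30 min at room temperature; AC50 from Hill-equation fits.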

[17] = qHTS Assay for Identification of Small Molecule Inducers of Hypoxia Response (AID 2120; active = well fitted curve in the direction sought with a large enough effect in the signal ratio, with a control signal flat, not every such curve was filed as active; the % refers to the signal ratio; note: 0% is about no effect)
Outline: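 HRE-beta-lactamase reporter in CellSensor HRE-bla ME-180 cells, 2500 cells/well in Opti-MEM with 0.5% dialyzed FBS; compounds tested as titration series, 17 h at 37 degrees C. CCF4 substrate 2.5 h at room temperature; AC50 from 460/530 nm ratio.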

[18] = target: Peroxisome proliferator-activated receptor alpha (Homo sapiens) (UniProt Q07869); experiment: qHTS assay for small molecule agonists of the peroxisome proliferator-activated receptor alpha (PPARalpha) signaling pathway (AID 651778); details: PathHunter PPARalpha complementation, chemiluminescence, 6 h; stronger effect = higher value; note: % of control where 0% means no effect
Outline: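 Cells plated at 2,000/well and held overnight at 37 C, 5% CO2, then compound added by pin tool for 6 hr; after PathHunter detection reagent and 60 min at room temperature, chemiluminescence from enzyme complementation was read.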

[19] = qHTS assay for cell viability of HEK293 cells (AID 743288); details: ATP luminescence (CellTiter-Glo), 18 h, stronger effect = lower value; note: % is set by controls: 0 for no effect and ±100 for the full control effect; nearly all actives have a fitted effect of over 50% in size
Outline: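 The Tox21 protocol used parental HEK293 cells treated for 18 h at 37 C with compounds delivered by pintool; ATP-coupled luminescence after 30 min at room temperature gave viability.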

[20] = qHTS assay for cell viability of the p53RE-bla HCT-116 cell line (AID 743292)
Outline: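 ATP-based luminescence, 16 h compound exposure at 37 C, p53RE-bla HCT-116 cells at 4,000/well.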

Sequence of Peroxisome proliferator-activated receptor alpha (Homo sapiens) (Q07869 whole entry, looked up): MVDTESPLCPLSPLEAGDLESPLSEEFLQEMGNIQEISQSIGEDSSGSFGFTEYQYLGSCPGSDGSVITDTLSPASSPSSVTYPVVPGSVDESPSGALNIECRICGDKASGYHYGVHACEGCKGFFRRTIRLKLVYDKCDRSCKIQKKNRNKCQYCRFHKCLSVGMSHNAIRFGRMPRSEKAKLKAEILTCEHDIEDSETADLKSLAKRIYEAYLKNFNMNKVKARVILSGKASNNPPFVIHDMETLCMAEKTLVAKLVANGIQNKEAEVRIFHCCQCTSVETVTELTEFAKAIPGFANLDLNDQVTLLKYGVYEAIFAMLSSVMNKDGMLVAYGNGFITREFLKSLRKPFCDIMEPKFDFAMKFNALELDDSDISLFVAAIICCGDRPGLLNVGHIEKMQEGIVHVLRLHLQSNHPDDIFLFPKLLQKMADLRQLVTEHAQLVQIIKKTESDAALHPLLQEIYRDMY

BrC(Br)Br
inactive: outcome [1] | outcome [2] | outcome [3] | outcome [4] | outcome [5] | outcome [6] | Potency [7] | outcome [8] | Potency [9] | Potency [10] | Potency [11] | Potency [12] | Potency [13] | Potency [14] | Potency [15] | Potency [16] | Potency [17] | max response [18] -7% | max response [19] -3.11% | Potency [20]

O=C(O)C(Cl)Br (stereo not given)
inactive: outcome [1] | outcome [2] | outcome [3] | outcome [4] | outcome [5] | outcome [6] | Potency [7] | outcome [8] | Potency [9] | Potency [10] | Potency [11] | Potency [12] | Potency [13] | Potency [14] | Potency [15] | Potency [16] | Potency [17] | max response [18] -0.46% | max response [19] 6.83% | Potency [20]

CCC#N
inactive: outcome [1] | outcome [2] | outcome [3] | outcome [4] | outcome [5] | outcome [6] | Potency [7] | outcome [8] | Potency [9] | Potency [10] | Potency [11] | Potency [12] | Potency [13] | Potency [14] | Potency [15] | Potency [16] | Potency [17] | max response [18] -3.95% | max response [19] -7.94% | Potency [20]

COC(C)(C)C
inactive: outcome [1] | outcome [2] | outcome [3] | outcome [4] | outcome [5] | outcome [6] | Potency [7] | outcome [8] | Potency [9] | Potency [10] | Potency [11] | Potency [12] | Potency [13] | Potency [14] | Potency [15] | Potency [16] | Potency [17] | max response [18] -1.3% | max response [19] -5.4% | Potency [20]

Nc1c(Br)cc([N+](=O)[O-])cc1[N+](=O)[O-]
inactive: outcome [1] | outcome [2] | outcome [3] | outcome [4] | outcome [5] | outcome [6] | Potency [7] | outcome [8] | Potency [9] | Potency [10] | Potency [11] | Potency [12] | Potency [13] | Potency [14] | Potency [15] | Potency [16] | Potency [17] | max response [18] -5.44% | max response [19] -10.1% | Potency [20]

Cc1coc2c1CCC(C)C2 (stereo not given)
inactive: outcome [1] | outcome [2] | outcome [3] | outcome [4] | outcome [5] | outcome [6] | Potency [7] | outcome [8] | Potency [9] | Potency [10] | Potency [11] | Potency [12] | Potency [13] | Potency [14] | Potency [15] | Potency [16] | Potency [17] | max response [18] 9.95% | max response [19] 2.25% | Potency [20]
